Reference: PubChem BioAssay (NCI)
About 79,000 compounds went through this panel and 15% of them were active in at least one assay; those are over-represented in the sample as a whole. Calls of active or inactive are those of the source. Cut-off read from the data, not from the text of the source: active = growth inhibition above about 70%; inactive = the rest.

Columns and labels:
[1] = NCI Yeast Anticancer Drug Screen. Data for the rad50 strain (AID 155);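 note: 0% = growth of vehicle-only cultures of the same strain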; conditions: S. cerevisiae rad50 strain growth inhibition; at 50.0 µM; hits give high values
Method in brief: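 Vehicle-treated cultures provide the reference for the growth inhibition reported for compound-exposed, repair-deficient yeast.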

[2] = NCI Yeast Anticancer Drug Screen. Data for the mec2-1 strain (AID 157); conditions: S. cerevisiae mec2-1 strain, at 50.0 µM, hits give high values
Method in brief: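 Using mec2-1 yeast: add compound, measure growth, express inhibition versus vehicle-treated cultures.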

[3] = NCI Yeast Anticancer Drug Screen. Data for the sgs1 mgt1 strain (AID 161);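 note: 0% = growth of cultures given vehicle only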; conditions: S. cerevisiae sgs1 mgt1 strain, at 50.0 µM, hits give high values
Method in brief: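 Percent growth inhibition was derived by comparing compound-exposed mutant yeast with vehicle-exposed cultures. The strain carries alterations in DNA damage repair.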

[4] = NCI Yeast Anticancer Drug Screen. Data for the cln2 rad14 strain (AID 165);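 note: 0% = growth equal to vehicle treated cultures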; conditions: S. cerevisiae cln2 rad14 strain, at 50.0 µM, hits give high values
Method in brief: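 Yeast strain cln2 rad14, bearing defects in cell cycle control and DNA repair, serves as the test system; values reflect growth inhibition compared with vehicle.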

[5] = NCI Yeast Anticancer Drug Screen. Data for the bub3 strain (AID 167); conditions: S. cerevisiae bub3 mutant strain, at 50.0 µM, hits give high values
Method in brief: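 Mutant yeast screening strain plus compound; vehicle-treated cultures serve as the 0% inhibition reference.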

[6] = NCI Yeast Anticancer Drug Screen. Data for the mlh1 rad18 strain (AID 175); conditions: S. cerevisiae mlh1 rad18 strain growth inhibition; at 50.0 µM; hits give high values
Method in brief: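 Steps: expose repair-defective yeast to compound; measure growth; express inhibition against vehicle-treated controls.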

Measured: growth inhibition

CCC/C(=N/NC(=O)C(N)=O)C(CC)C(=O)CCC(=O)N(Cc1ccccc1)Cc1ccccc1 (stereo unspecified)
inactive: [1] -17.6% | [2] -15.6% | [3] -26.6% | [4] 10.8% | [5] -10.4% | [6] -21.3%

O=S(=O)(Oc1cccc2ccccc12)c1ccc(Br)cc1
inactive: [1] 3.15% | [2] -13.4% | [3] 10.2% | [4] -9.75% | [5] 30.7% | [6] -10.3%

CC(CNC(N)=O)(CNC(N)=O)c1ccccc1
inactive: [1] -4.75% | [2] -9.05% | [3] -11.8% | [4] -21.6% | [5] -0.45% | [6] -25.1%

ClCC1COC(CCc2ccccc2)O1 (stereo unspecified)
inactive: [1] 18.4% | [2] -3.5% | [3] -10.9% | [4] 64.2% | [5] 3.1% | [6] 7.7%

CCN(CC)CCC(C)C(Cc1cccs1)OC(C)=O (stereo unspecified)
inactive: [1] 4.1% | [2] -3.9% | [3] -2.95% | [4] -39% | [5] 35.2% | [6] 5.6%

COc1nc(Cl)nc(C(N)=O)c1N
inactive: [1] 7.95% | [2] 9.9% | [3] -11.5% | [4] -11.1% | [5] -2.65% | [6] -4.85%

CNC(=O)OCc1c(COC(=O)NC)c(-c2cccs2)n2c1CCC2
inactive: [1] 42% | [2] 39.5% | [3] 23.1% | [4] 30.8% | [5] 27.1% | [6] 40.7%

CC(=O)Nc1cc2cc(NS(=O)(=O)c3ccc(Cl)c(Cl)c3)ccc2oc1=O
inactive: [1] 8.35% | [2] -1.55% | [3] 0.35% | [4] 19.9% | [5] -4% | [6] 10.4%

CC(=O)c1ccc2c(c1)-c1ccccc1C(=O)C2=O
inactive: [1] -24.6% | [2] -22.7% | [3] 10.3% | [4] -19.8% | [5] -15.3% | [6] 5.85%

Oc1cccc2c1N1CCN2CC1
inactive: [1] -2.15% | [2] 2.55% | [3] 11.2% | [4] 4.85% | [5] 9.6% | [6] 10.3%

O=C(NCC(O)CNC(=O)C(F)(F)F)C(F)(F)F
inactive: [1] 5.2% | [2] 7.75% | [3] 8.75% | [4] 28.4% | [5] 14.4% | [6] -27.2%

O=C1NC(=O)C(=NC2C(=O)NC(=O)NC2=O)C(=O)N1
inactive: [1] 6.65% | [2] 29.4% | [3] 31.3% | [4] 1.5% | [5] 26.1% | [6] 19.8%

FC(F)(F)c1cc(NC(=S)SCc2ccc(Cl)cc2)ccc1Cl
inactive: [1] 22.8% | [2] 8.7% | [3] 16.2% | [4] 14.6% | [5] 13.6% | [6] 11.2%

O=C1OC(C2OC(=O)C(=O)C2C(=O)c2cccc([N+](=O)[O-])c2)C(C(=O)c2cccc([N+](=O)[O-])c2)C1=O (stereo unspecified)
inactive: [1] 0.5% | [2] 40.9% | [3] 13.3% | [4] -33.6% | [5] -36.5% | [6] 29.6%

COCCN(CCOC)C1C2=C(CCCC2)OS(=O)(=O)C1c1ccccc1 (stereo unspecified)
inactive: [1] 26.9% | [2] -4.75% | [3] 6.45% | [4] 12.9% | [5] 3.2% | [6] 0.05%

CCNC(=O)OC(C)C(O)c1ccccc1 (stereo unspecified)
inactive: [1] 0.05% | [2] 11.6% | [3] 33.2% | [4] 6.8% | [5] -19.6% | [6] 29.2%

CC1C(=O)C(c2ccccc2)(c2ccccc2)CC[N+]1(C)C (stereo unspecified)
inactive: [1] 1.1% | [2] 5.4% | [3] 2.8% | [4] -13.7% | [5] 4.1% | [6] 10.4%

CS(=O)(=O)Nc1ccc2ccccc2c1
inactive: [1] -33.8% | [2] 18.8% | [3] -22.5% | [4] 5.1% | [5] -3.05% | [6] -3.7%

CCCCCC(=O)Cc1cc(OC)cc2c1C(=O)Oc1cc(O)c(C(=O)O)c(CC(=O)CCCCC)c1O2
active: [1] 83% | [2] 86.5% | [3] 85.8% | [4] 79.4% | [5] 80.1% | [6] 78.1%

O=S(=O)(O)SCCCNCCCCCCCCNCCCSS(=O)(=O)O
inactive: [1] -18.6% | [2] -8.85% | [3] -1.6% | [4] -13.3% | [5] 8.45% | [6] 3.45%

Cc1ccc(O)c(C(=O)C[n+]2ccccc2)c1
inactive: [1] -12.8% | [2] -9.65% | [3] -1.25% | [4] 1.2% | [5] 0.1% | [6] -0.55%

O=[N+]([O-])c1ccc(S(=O)c2ccc([N+](=O)[O-])cc2)cc1
inactive: [1] 24.8% | [2] 11.6% | [3] 5.5% | [4] -11.1% | [5] -1.75% | [6] -4.75%

CCCCCCC(=O)C/C(CCC(=O)N(Cc1ccccc1)Cc1ccccc1)=N\NC(N)=O
inactive: [1] -6.65% | [2] 2.75% | [3] -14.8% | [4] 3.75% | [5] -6.65% | [6] -20.8%

CCOC(=O)c1ccc(NC(=S)Nc2ccccc2S)cc1
inactive: [1] 16.4% | [2] 16.4% | [3] 22.9% | [4] 9.35% | [5] 10.1% | [6] 11.9%

COc1cccc(C(=O)C(O)c2cccc(OC)c2OC)c1OC (stereo unspecified)
inactive: [1] 0.6% | [2] -5.45% | [3] 8.2% | [4] 0.15% | [5] -10.6% | [6] -42%

CCCC(O)CN (stereo unspecified)
inactive: [1] -5.65% | [2] 18.2% | [3] -12.7% | [4] 9.4% | [5] -0.85% | [6] 24.9%

CC(C)CCN(CC(C)C)C(=O)c1ccc([N+](=O)[O-])cc1 (tested in a mixture with another compound)
inactive: [1] 16.1% | [2] 0.6% | [3] 8.75% | [4] -3.25% | [5] -5.6% | [6] 14.1%

O=[N+]([O-])c1ccc(-n2cnc3c(Cl)ncnc32)cc1
inactive: [1] 1.2% | [2] 35.9% | [3] 14.6% | [4] -0.55% | [5] 28.4% | [6] 0.6%

COc1cc(O)c2c(c1)C(=O)c1cc3c(c(O)c1C2=O)CC(OC)C(C)(O)C3O (stereo unspecified)
active: [1] 90.5% | [2] 91.3% | [3] 91.8% | [4] 88.5% | [5] 91.8% | [6] 91.2%

NC(=O)C1C2CC3C(C2)C31 (stereo unspecified)
inactive: [1] 2.9% | [2] 11.2% | [3] -1% | [4] -1% | [5] 3.4% | [6] 4.95%

CCCCOc1ccc(/C=C/C(=O)OCC(CC)CCCC)cc1 (stereo unspecified)
inactive: [1] -10.2% | [2] -6.2% | [3] 12.4% | [4] -63.4% | [5] 12.2% | [6] -9.05%

COc1cc2c(c3oc(=O)cc(CCC(=O)O)c13)C1CC(=O)OC1O2 (stereo unspecified)
inactive: [1] 3.75% | [2] -16.6% | [3] -9.15% | [4] 1% | [5] -10.7% | [6] 10.8%

O=C(Cc1ccc(Cl)cc1)NCCc1ccccc1
inactive: [1] -1.4% | [2] -14.6% | [3] -5.15% | [4] 32.9% | [5] 18.4% | [6] 7.3%

CC(C)(C)C(O)CC(O)(C(F)(F)F)C(F)(F)F (stereo unspecified)
inactive: [1] -2.45% | [2] -21.1% | [3] -12.8% | [4] 19.6% | [5] -5.9% | [6] -1.9%

CC1(C)Cc2cccc(OC(=O)NO)c2O1
inactive: [1] -0.65% | [2] 24.4% | [3] 0.45% | [4] -37.8% | [5] -3.1% | [6] 9%

CCOC(=O)C12CCCCC1=CC1(CC2)SCCS1 (stereo unspecified)
inactive: [1] -0.45% | [2] -9.95% | [3] -30.5% | [4] -1.35% | [5] 4.55% | [6] -15.6%

CC(Oc1ccccc1-c1ccccc1)C(=O)O (stereo unspecified)
inactive: [1] 6.95% | [2] -22.2% | [3] -5.9% | [4] 5.45% | [5] -1.9% | [6] 15.1%

COC(=O)C1CCC(/C(C#N)=C2/CCC(C(=O)OC)[N-]2)=N1.COC(=O)C1CCC(/C(C#N)=C2/CCC(C(=O)OC)[N-]2)=N1.[Cu+2] (stereo unspecified)
inactive: [1] -13.8% | [2] -24.2% | [3] 3.5% | [4] -43.3% | [5] -24.5% | [6] 11.2%

CN1NC(c2ccc(Cl)cc2)=C(C#N)C(=O)CC1c1ccccc1 (stereo unspecified)
inactive: [1] 2.1% | [2] -7.95% | [3] -5.05% | [4] 10.5% | [5] -20.4% | [6] 2.35%

Cc1ccc(S(=O)(=O)NC(=O)NCc2cccc(Cl)c2)cc1
inactive: [1] -0.3% | [2] 28.2% | [3] 19.8% | [4] -15.6% | [5] 13.9% | [6] 6.3%

COC(=O)C(Cl)=C1CC1
inactive: [1] 5.7% | [2] 10.4% | [3] -6.95% | [4] 18.6% | [5] 6.25% | [6] -5.6%
